# Records with an inconclusive call do not appear. Where a call stands in place of a potency, no number is given. Some compounds were tested as several samples or in several runs, with calls that do not always agree. The source made the active and inactive calls. Calls come from the whole dose curve; as a rule, active = well fitted inhibition curve with a large enough effect; inconclusive = small, poorly fitted or top-dose-only effect; inactive = flat fitted curve, though single readings scatter.
# Molecular target: Phospholipid hydroperoxide glutathione peroxidase GPX4 (Homo sapiens) (UniProt P36969)
# Assay: Primary qHTS Assay for Inhibitors of Recombinant Selenoprotein Glutathione Peroxidase 4 (GPX4) (AID 1845192); note: nearly all actives have a fitted effect of over 65% in size; note: potency is the fitted concentration of half-maximal effect
# Conditions: recombinant GPX4, GR-coupled NADPH fluorescence, 15 min; series mostly up to 50 µM; activity change, negative = inhibition: at the top concentration
# Procedure, shortened: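 NADPH consumption followed by fluorescence at 340/450 nm, t=0 and after 15 min at room temperature. Reaction started with cumene hydroperoxide (0.5 mM final) after 30 min compound–GPX4 preincubation; final 200 nM GPX4, 100 nM GR, 1 mM GSH, 0.5 mM NADPH.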
# Phospholipid hydroperoxide glutathione peroxidase GPX4 (Homo sapiens), sequence (P36969 whole entry, looked up): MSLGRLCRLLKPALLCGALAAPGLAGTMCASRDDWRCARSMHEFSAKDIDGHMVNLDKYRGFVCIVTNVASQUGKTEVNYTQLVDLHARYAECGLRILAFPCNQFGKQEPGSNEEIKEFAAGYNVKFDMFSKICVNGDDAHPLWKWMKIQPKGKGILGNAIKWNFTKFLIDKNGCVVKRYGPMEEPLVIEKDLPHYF
Structure (SMILES),"activity change, negative = inhibition",Potency,outcome
Cc1cccc(Nc2cc(Cl)nc(SCC(=O)O)n2)c1C,-2.59% (inactive),,
CCOC(CN1CCN(CC(C)C(=O)c2ccccc2)CC1)c1ccccc1 (centres undefined),,inactive,
NCCNCCNCCN,3.79% (inactive),,
N[C@@H](CSSC[C@H](N)C(=O)O)C(=O)O,-7.83% [at 0.409 µM] (inactive),,
CC(=O)NC(Cc1ccccc1)C(=O)O (centres undefined),-0.375% (inactive),,
O=C(CCCN1CCN(c2ccccn2)CC1)c1ccc(F)cc1,,inactive,
C[C@@H]1CN(c2c(F)c(F)c3c(=O)c(C(=O)O)cn(C4CC4)c3c2F)C[C@H](C)N1,,inactive,
CCOC(=O)[C@H](CCc1ccccc1)N[C@@H](C)C(=O)N1C(=O)N(C)C[C@H]1C(=O)O,,inactive,
CN(C)CCN(Cc1ccccc1)c1ccccn1,,,inactive
C[C@]12CC[C@@H]3c4ccc(O)cc4CC[C@H]3[C@@H]1CC[C@@H]2OC(=O)CCC1CCCC1,,,inactive
CCCCN1CCCC[C@H]1C(=O)Nc1c(C)cccc1C,,inactive,
CC/C=C(\C(=O)N[C@@H]1C(=O)N2C(C(=O)OCOC(=O)C(C)(C)C)=C(COC(N)=O)CS[C@H]12)c1csc(N)n1,,11.2 µM (active) and inactive,
CN(C)CCCN1c2ccccc2CCc2ccccc21,,inactive,
C[C@@H]1C[C@H]2[C@@H]3C[C@H](F)C4=CC(=O)C=C[C@]4(C)[C@@]3(F)[C@@H](O)C[C@]2(C)[C@@]1(O)C(=O)CO,,inactive,
CC(C(O)c1ccc(O)cc1)N1CCC(Cc2ccccc2)CC1 (centres undefined),,inactive,
CC(C)c1c(C(=O)Nc2ccccc2)c(-c2ccccc2)c(-c2ccc(F)cc2)n1CC[C@@H](O)C[C@@H](O)CC(=O)O,,inactive,
c1ccc(CN(CC2=NCCN2)c2ccccc2)cc1,,inactive,

Structure (SMILES),"activity change, negative = inhibition",Potency,outcome
CCOc1ccc2ccccc2c1C(=O)N[C@@H]1C(=O)N2[C@@H]1SC(C)(C)[C@@H]2C(=O)O,,inactive,
Cc1ccc(C(C)C)cc2c(C)ccc1-2,-19.7% (inactive),,
CCN(CC)CCNC(=O)c1cc(Cl)c(N)cc1OC,,inactive,
COC(=O)C1=C(C)NC(C)=C(C(=O)OC)C1c1ccccc1[N+](=O)[O-],,inactive,
CN1CCOC(c2ccccc2)c2ccccc2C1 (centres undefined),,inactive,
OCC(O)CN1CCN(c2ccccc2)CC1 (centres undefined),4.55% (inactive),,
CCCCOc1cc(C(=O)OCCN(CC)CC)ccc1N,,inactive,
CC(C)(C)C(=O)C(Oc1ccc(Cl)cc1)n1ccnc1 (centres undefined),,inactive,
CCN(CC)C(=O)Nc1ccc(OCC(O)CNC(C)(C)C)c(C(C)=O)c1 (centres undefined),,inactive,
Nc1ccc(S(=O)(=O)Nc2nccs2)cc1,,inactive,
CS(=O)(=O)c1ccc([C@@H](O)[C@@H](CF)NC(=O)C(Cl)Cl)cc1,,inactive,
Cn1c(=O)c2c(ncn2CC2OCCO2)n(C)c1=O,5.57% (inactive),,
COc1cc(C)c(Cc2cnc(N)nc2N)cc1OC,-4.31% (inactive),,
COc1ccc2[nH]c(S(=O)Cc3ncc(C)c(OC)c3C)nc2n1 (centres undefined),-23.2% (inactive),,
COc1ccc2c(c1)C(=O)N(CCc1ccc(S(=O)(=O)NC(=O)NC3CCCCC3)cc1)C(=O)C2(C)C,1.3% (inactive),,
O=c1[nH]cnc2c1ncn2[C@@H]1O[C@H](CO)[C@@H](O)[C@H]1O,,inactive,

# Molecular target: Luciferin 4-monooxygenase (Photinus pyralis) (UniProt P08659)
# Assay: Primary firefly luciferase (FLuc) qHTS assay for identification of artifact compounds. (AID 1845220); note: nearly all actives have a fitted effect of over 60% in size
# Conditions: purified firefly luciferase, luminescence, 5 min; series mostly up to 54.1 µM; activity change, negative = inhibition: at the top concentration
# Procedure, shortened: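 Cell-free, 1536-well qHTS. Buffer pH 7.6 with 0.01% Tween-20 and 0.05% BSA; 10 uM D-luciferin, 10 uM ATP; 10 nM P. pyralis luciferase; luminescence after 5 min.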
Structure (SMILES),"activity change, negative = inhibition",outcome
Cc1cccc(Nc2cc(Cl)nc(SCC(=O)O)n2)c1C,-8.67% (inactive),
CCOC(CN1CCN(CC(C)C(=O)c2ccccc2)CC1)c1ccccc1 (centres undefined),-16.3% (inactive),
CC(=O)NC(Cc1ccccc1)C(=O)O (centres undefined),,inactive [at 86.2 µM]
O=C(CCCN1CCN(c2ccccn2)CC1)c1ccc(F)cc1,1.68% (inactive),
C[C@@H]1CN(c2c(F)c(F)c3c(=O)c(C(=O)O)cn(C4CC4)c3c2F)C[C@H](C)N1,2.25% [at 11.6 µM] (inactive),
CCOC(=O)[C@H](CCc1ccccc1)N[C@@H](C)C(=O)N1C(=O)N(C)C[C@H]1C(=O)O,4.22% (inactive),
C[C@]12CC[C@@H]3c4ccc(O)cc4CC[C@H]3[C@@H]1CC[C@@H]2OC(=O)CCC1CCCC1,2.21% (inactive),
CCCCN1CCCC[C@H]1C(=O)Nc1c(C)cccc1C,2.79% (inactive),
CC/C=C(\C(=O)N[C@@H]1C(=O)N2C(C(=O)OCOC(=O)C(C)(C)C)=C(COC(N)=O)CS[C@H]12)c1csc(N)n1,-9.81% (inactive),
C[C@@H]1C[C@H]2[C@@H]3C[C@H](F)C4=CC(=O)C=C[C@]4(C)[C@@]3(F)[C@@H](O)C[C@]2(C)[C@@]1(O)C(=O)CO,-2.45% (inactive),
CC(C(O)c1ccc(O)cc1)N1CCC(Cc2ccccc2)CC1 (centres undefined),,inactive [at 25.7 µM]
CC(C)c1c(C(=O)Nc2ccccc2)c(-c2ccccc2)c(-c2ccc(F)cc2)n1CC[C@@H](O)C[C@@H](O)CC(=O)O,,inactive [at 25.7 µM]
c1ccc(CN(CC2=NCCN2)c2ccccc2)cc1,,inactive
CCOc1ccc2ccccc2c1C(=O)N[C@@H]1C(=O)N2[C@@H]1SC(C)(C)[C@@H]2C(=O)O,,inactive
CCN(CC)CCNC(=O)c1cc(Cl)c(N)cc1OC,,inactive
CN1CCOC(c2ccccc2)c2ccccc2C1 (centres undefined),,inactive
OCC(O)CN1CCN(c2ccccc2)CC1 (centres undefined),3.42% (inactive),
CCCCOc1cc(C(=O)OCCN(CC)CC)ccc1N,,inactive
CC(C)(C)C(=O)C(Oc1ccc(Cl)cc1)n1ccnc1 (centres undefined),-0.96% (inactive),
CCN(CC)C(=O)Nc1ccc(OCC(O)CNC(C)(C)C)c(C(C)=O)c1 (centres undefined),1.81% (inactive),
Nc1ccc(S(=O)(=O)Nc2nccs2)cc1,-3.39% (inactive),
CS(=O)(=O)c1ccc([C@@H](O)[C@@H](CF)NC(=O)C(Cl)Cl)cc1,3.84% (inactive),
Cn1c(=O)c2c(ncn2CC2OCCO2)n(C)c1=O,,inactive
COc1ccc2[nH]c(S(=O)Cc3ncc(C)c(OC)c3C)nc2n1 (centres undefined),,inactive
COc1ccc2c(c1)C(=O)N(CCc1ccc(S(=O)(=O)NC(=O)NC3CCCCC3)cc1)C(=O)C2(C)C,-11.4% (inactive),
O=c1[nH]cnc2c1ncn2[C@@H]1O[C@H](CO)[C@@H](O)[C@H]1O,,inactive
